# According to ChEMBL document CHEMBL1961873, “Compounds: GSK PKIS; Assays: Nanosyn kinase panel” (2012):
# Columns and labels:
# [1] = biological target: Calcium/calmodulin-dependent protein kinase type II subunit alpha (Homo sapiens) (UniProt Q9UQM7); conditions: at 1 µM;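 note: reported value is a mean percent inhibition of CAMK2A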
# [2] = biological target: Calcium/calmodulin-dependent protein kinase type II subunit delta (Homo sapiens) (UniProt Q13557); conditions: at 0.1 µM
# [3] = biological target: Calcium/calmodulin-dependent protein kinase type II subunit delta (Homo sapiens) (UniProt Q13557); conditions: at 1 µM
# [4] = biological target: T1, Calcium/calmodulin-dependent protein kinase type IV (Homo sapiens) (UniProt Q16566); conditions: at 0.1 µM
# T1 sequence (whole entry): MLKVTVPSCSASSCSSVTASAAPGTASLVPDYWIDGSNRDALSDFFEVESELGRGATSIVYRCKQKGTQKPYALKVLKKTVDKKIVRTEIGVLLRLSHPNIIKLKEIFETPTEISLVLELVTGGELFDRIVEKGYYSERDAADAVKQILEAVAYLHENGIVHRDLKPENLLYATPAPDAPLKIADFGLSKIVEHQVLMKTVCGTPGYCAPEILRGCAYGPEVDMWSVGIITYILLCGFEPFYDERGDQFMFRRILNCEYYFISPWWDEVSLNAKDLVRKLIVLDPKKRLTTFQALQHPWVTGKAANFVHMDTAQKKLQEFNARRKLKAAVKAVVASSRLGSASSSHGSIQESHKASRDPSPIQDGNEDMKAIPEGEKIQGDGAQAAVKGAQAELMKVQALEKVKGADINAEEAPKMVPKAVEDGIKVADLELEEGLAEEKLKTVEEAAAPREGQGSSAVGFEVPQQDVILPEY
# [5] = biological target: T1, Calcium/calmodulin-dependent protein kinase type IV (Homo sapiens); conditions: at 1 µM
# [6] = biological target: T2, Serine/threonine-protein kinase Chk1 (Homo sapiens) (UniProt O14757); conditions: at 0.1 µM
# T2 sequence (whole entry): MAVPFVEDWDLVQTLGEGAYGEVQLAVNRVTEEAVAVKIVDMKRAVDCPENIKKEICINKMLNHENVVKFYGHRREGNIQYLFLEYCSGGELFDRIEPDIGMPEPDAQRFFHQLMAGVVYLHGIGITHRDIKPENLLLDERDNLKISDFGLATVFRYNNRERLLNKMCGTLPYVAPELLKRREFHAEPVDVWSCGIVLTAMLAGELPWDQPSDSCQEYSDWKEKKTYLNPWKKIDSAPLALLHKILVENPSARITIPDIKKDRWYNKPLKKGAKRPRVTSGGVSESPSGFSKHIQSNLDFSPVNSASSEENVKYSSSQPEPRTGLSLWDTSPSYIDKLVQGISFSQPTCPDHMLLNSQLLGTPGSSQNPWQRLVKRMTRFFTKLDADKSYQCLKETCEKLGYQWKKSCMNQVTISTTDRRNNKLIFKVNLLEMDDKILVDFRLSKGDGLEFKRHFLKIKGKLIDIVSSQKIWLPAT
# [7] = biological target: T2, Serine/threonine-protein kinase Chk1 (Homo sapiens); conditions: at 1 µM
# [8] = biological target: Serine/threonine-protein kinase Chk2 (Homo sapiens) (UniProt O96017); conditions: at 0.1 µM
# Sequence of Serine/threonine-protein kinase Chk2 (Homo sapiens) (O96017 whole entry): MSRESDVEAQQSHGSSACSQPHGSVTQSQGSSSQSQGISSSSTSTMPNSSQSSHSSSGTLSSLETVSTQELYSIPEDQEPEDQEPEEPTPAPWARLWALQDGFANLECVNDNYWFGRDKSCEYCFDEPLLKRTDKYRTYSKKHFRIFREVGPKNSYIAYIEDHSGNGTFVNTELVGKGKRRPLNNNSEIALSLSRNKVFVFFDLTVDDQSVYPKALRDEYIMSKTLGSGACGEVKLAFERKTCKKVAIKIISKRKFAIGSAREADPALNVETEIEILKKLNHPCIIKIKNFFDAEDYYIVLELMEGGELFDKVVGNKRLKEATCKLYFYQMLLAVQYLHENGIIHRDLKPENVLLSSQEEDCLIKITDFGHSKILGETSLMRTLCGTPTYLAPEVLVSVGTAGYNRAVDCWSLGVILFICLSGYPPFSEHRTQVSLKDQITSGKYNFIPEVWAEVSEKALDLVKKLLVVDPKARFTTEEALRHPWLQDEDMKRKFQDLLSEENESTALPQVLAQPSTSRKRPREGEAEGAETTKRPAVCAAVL
# [9] = biological target: Serine/threonine-protein kinase Chk2 (Homo sapiens) (UniProt O96017); conditions: at 1 µM
# [10] = biological target: Death-associated protein kinase 1 (Homo sapiens) (UniProt P53355); conditions: at 0.1 µM
# Sequence of Death-associated protein kinase 1 (Homo sapiens) (P53355 whole entry, looked up): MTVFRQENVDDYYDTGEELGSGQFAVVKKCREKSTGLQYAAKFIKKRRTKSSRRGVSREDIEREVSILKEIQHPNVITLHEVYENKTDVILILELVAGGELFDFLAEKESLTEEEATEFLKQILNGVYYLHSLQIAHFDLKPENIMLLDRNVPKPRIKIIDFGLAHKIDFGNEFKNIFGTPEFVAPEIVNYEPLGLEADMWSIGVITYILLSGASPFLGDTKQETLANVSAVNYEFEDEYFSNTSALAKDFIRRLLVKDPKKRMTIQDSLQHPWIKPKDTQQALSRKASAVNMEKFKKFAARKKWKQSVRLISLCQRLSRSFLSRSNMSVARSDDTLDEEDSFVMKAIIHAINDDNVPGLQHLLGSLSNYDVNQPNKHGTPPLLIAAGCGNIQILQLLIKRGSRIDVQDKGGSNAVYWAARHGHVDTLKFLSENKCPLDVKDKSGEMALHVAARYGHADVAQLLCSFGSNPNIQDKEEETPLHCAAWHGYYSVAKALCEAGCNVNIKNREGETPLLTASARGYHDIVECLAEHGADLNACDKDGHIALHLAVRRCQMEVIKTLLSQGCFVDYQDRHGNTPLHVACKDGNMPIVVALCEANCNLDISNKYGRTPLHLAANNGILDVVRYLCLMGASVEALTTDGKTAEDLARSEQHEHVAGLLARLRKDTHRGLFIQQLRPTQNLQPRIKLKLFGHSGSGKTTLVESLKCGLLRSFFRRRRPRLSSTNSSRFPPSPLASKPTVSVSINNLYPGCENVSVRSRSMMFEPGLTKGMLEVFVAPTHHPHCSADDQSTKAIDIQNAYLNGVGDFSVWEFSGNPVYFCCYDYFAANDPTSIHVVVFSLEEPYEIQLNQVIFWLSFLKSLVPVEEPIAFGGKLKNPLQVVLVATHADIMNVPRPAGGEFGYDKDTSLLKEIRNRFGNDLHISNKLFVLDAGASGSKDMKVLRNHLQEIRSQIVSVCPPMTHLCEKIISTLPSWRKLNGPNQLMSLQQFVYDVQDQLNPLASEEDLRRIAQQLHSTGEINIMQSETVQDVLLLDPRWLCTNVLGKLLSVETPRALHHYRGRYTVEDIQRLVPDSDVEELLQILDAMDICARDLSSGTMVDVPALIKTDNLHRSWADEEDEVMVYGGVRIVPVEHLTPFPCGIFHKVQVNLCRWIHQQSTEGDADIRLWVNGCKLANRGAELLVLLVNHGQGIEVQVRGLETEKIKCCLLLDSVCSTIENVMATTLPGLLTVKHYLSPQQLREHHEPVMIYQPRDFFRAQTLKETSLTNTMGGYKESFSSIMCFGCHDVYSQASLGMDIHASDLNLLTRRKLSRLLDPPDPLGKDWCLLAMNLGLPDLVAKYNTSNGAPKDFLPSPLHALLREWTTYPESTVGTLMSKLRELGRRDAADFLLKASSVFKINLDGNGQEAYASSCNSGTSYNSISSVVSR
# [11] = biological target: Death-associated protein kinase 1 (Homo sapiens) (UniProt P53355); conditions: at 1 µM
# [12] = biological target: T3, Serine/threonine-protein kinase DCLK2 (Homo sapiens) (UniProt Q8N568); conditions: at 0.1 µM
# T3 sequence (whole entry): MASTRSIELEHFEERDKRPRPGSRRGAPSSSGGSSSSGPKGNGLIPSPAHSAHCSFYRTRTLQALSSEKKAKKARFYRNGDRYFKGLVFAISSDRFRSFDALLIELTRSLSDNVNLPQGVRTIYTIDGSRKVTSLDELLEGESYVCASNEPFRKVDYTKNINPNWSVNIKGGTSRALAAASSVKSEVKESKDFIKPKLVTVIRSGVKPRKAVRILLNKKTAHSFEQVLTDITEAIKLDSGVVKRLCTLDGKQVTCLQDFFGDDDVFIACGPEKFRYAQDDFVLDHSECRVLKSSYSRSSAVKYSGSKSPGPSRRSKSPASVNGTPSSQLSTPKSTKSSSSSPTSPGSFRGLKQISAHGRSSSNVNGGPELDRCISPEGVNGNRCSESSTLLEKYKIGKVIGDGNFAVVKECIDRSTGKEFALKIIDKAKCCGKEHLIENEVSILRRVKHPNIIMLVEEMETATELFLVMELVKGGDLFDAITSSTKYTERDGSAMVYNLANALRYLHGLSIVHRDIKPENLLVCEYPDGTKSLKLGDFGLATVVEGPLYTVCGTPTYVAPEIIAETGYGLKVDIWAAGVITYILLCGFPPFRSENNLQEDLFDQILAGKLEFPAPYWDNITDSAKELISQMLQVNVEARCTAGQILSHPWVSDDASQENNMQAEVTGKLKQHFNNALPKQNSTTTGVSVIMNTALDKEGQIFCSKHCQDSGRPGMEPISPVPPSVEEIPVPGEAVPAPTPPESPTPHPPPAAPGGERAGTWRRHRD
# [13] = biological target: T3, Serine/threonine-protein kinase DCLK2 (Homo sapiens); conditions: at 1 µM
# [14] = biological target: MAP kinase-activated protein kinase 2 (Homo sapiens) (UniProt P49137); conditions: at 0.1 µM
# Sequence of MAP kinase-activated protein kinase 2 (Homo sapiens) (P49137 whole entry, looked up): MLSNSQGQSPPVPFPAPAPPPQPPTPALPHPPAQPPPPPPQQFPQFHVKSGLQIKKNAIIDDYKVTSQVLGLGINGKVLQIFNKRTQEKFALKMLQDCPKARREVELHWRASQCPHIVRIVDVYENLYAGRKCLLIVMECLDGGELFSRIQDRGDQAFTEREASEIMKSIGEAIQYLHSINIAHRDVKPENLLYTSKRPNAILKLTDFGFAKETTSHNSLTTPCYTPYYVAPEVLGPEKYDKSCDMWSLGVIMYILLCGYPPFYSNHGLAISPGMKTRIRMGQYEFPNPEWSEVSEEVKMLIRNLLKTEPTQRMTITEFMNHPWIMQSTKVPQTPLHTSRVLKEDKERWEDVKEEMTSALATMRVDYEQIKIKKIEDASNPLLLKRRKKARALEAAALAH
# [15] = biological target: MAP kinase-activated protein kinase 2 (Homo sapiens) (UniProt P49137); conditions: at 1 µM
# [16] = biological target: MAP kinase-activated protein kinase 3 (Homo sapiens) (UniProt Q16644); conditions: at 0.1 µM
# Sequence of MAP kinase-activated protein kinase 3 (Homo sapiens) (Q16644 whole entry, looked up): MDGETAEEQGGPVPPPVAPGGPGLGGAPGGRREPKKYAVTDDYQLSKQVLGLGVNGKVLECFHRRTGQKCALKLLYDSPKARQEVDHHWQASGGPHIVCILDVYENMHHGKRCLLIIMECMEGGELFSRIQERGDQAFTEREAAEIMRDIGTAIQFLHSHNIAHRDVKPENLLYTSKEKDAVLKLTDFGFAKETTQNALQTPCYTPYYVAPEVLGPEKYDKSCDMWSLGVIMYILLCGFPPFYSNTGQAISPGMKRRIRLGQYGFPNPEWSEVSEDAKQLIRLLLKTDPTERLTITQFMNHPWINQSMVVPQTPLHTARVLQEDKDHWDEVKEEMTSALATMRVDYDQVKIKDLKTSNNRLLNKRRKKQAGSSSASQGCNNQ
# [17] = biological target: MAP kinase-activated protein kinase 3 (Homo sapiens) (UniProt Q16644); conditions: at 1 µM
# [18] = biological target: Serine/threonine-protein kinase MARK1 (Homo sapiens) (UniProt Q9P0L2); conditions: at 0.1 µM
# Sequence of Serine/threonine-protein kinase MARK1 (Homo sapiens) (Q9P0L2 whole entry, looked up): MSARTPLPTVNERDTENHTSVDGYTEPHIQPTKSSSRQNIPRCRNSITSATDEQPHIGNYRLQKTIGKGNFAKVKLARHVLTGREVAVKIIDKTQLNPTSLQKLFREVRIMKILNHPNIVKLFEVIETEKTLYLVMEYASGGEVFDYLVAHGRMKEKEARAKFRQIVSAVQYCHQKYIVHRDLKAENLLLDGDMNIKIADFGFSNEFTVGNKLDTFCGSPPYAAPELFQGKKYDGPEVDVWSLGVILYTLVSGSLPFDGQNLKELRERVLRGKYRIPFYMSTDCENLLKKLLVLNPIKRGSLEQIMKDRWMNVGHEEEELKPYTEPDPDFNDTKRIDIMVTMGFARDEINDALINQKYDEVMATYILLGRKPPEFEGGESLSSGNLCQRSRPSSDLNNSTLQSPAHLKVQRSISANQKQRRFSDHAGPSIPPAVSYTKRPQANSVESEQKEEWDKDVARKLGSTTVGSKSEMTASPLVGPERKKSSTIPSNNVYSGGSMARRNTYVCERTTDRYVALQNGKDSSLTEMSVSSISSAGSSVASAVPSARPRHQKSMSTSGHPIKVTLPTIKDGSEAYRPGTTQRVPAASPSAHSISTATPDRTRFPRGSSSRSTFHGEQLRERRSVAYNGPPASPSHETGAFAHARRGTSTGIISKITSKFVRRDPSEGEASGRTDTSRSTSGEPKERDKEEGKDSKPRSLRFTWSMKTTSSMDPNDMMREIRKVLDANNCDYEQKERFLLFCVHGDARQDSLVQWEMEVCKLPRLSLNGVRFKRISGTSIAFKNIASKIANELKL
# [19] = biological target: Serine/threonine-protein kinase MARK1 (Homo sapiens) (UniProt Q9P0L2); conditions: at 1 µM
# [20] = biological target: MAP/microtubule affinity-regulating kinase 3 (Homo sapiens) (UniProt P27448); conditions: at 0.1 µM;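 note: mean percent inhibition of MARK3 kinase activity, measured within the GSK PKIS screening panel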
# Sequence of MAP/microtubule affinity-regulating kinase 3 (Homo sapiens) (P27448 whole entry, looked up): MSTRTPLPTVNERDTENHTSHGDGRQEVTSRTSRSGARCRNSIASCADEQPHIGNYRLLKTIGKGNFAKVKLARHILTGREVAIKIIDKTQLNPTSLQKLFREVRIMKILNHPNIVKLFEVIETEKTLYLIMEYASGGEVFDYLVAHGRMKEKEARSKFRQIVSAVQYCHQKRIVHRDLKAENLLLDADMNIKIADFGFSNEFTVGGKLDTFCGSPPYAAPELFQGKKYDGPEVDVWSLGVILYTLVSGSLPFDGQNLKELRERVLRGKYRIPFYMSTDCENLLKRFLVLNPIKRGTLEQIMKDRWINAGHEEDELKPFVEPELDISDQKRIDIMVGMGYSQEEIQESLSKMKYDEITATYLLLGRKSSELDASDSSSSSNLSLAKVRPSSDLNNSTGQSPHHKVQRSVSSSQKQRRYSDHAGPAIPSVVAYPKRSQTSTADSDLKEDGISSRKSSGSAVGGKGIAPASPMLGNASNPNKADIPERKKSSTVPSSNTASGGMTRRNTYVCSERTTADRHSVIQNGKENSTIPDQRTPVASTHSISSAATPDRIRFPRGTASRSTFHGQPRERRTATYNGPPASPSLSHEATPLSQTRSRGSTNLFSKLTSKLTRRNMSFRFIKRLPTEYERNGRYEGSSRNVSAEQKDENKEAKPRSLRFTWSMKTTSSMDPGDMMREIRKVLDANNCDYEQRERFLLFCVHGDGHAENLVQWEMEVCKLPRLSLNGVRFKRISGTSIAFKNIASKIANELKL
# Sequence of Calcium/calmodulin-dependent protein kinase type II subunit alpha (Homo sapiens) (Q9UQM7 whole entry): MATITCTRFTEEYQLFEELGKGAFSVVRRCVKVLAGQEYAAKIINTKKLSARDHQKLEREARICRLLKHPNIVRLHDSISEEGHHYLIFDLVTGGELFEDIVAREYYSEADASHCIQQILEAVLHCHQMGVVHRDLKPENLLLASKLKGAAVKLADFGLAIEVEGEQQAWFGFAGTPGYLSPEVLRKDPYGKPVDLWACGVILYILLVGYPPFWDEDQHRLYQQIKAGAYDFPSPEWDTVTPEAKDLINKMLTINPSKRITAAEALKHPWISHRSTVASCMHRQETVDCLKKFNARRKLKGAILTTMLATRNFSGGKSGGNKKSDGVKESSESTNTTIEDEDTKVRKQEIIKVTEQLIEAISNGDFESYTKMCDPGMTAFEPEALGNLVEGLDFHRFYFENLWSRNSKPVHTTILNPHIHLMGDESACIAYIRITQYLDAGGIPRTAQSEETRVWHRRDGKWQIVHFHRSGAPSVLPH
smiles,measurement,setting,value
COc1cc2c(cc1Nc1nc(Nc3ccsc3C(N)=O)c3cc[nH]c3n1)N(C(=O)CN(C)C)CCC2(C)C,inhibition,[1],10.5%
same,inhibition,[2],7.45%
same,inhibition,[3],25.7%
same,inhibition,[4],3.29%
same,inhibition,[5],19.9%
same,inhibition,[6],-0.75%
same,inhibition,[7],-2.52%
same,inhibition,[8],0.76%
same,inhibition,[9],21.1%
same,inhibition,[10],-1.5%
same,inhibition,[11],5.25%
same,inhibition,[12],1.46%
same,inhibition,[13],5.94%
same,inhibition,[14],-0.48%
same,inhibition,[15],-0.86%
same,inhibition,[16],-0.72%
same,inhibition,[17],-0.02%
same,inhibition,[18],6.98%
same,inhibition,[19],11.9%
same,inhibition,[20],5.88%
c1ccc(-c2nc3n(c2-c2ccc4c(c2)OCO4)CCC3)nc1,inhibition,[1],0.36%
same,inhibition,[2],1.63%
same,inhibition,[3],0.93%
same,inhibition,[4],0.61%
same,inhibition,[5],-0.72%
same,inhibition,[6],3.23%
same,inhibition,[7],3.51%
same,inhibition,[8],-0.09%
same,inhibition,[9],0.94%
same,inhibition,[10],1.93%
same,inhibition,[11],1.91%
same,inhibition,[12],0.33%
same,inhibition,[13],2.8%
same,inhibition,[14],1.38%
same,inhibition,[15],1.27%
same,inhibition,[16],3.55%
same,inhibition,[17],3.33%
same,inhibition,[18],1.87%
same,inhibition,[19],4.07%
same,inhibition,[20],2.01%
CS(=O)(=O)CCNCc1coc(-c2ccc3ncnc(Nc4ccc(OCc5ccccc5)cc4)c3c2)c1,inhibition,[1],6.16%
same,inhibition,[2],2.95%
same,inhibition,[3],3.61%
same,inhibition,[4],2.14%
same,inhibition,[5],3.11%
same,inhibition,[6],1.85%
same,inhibition,[7],3.43%
same,inhibition,[8],5.28%
same,inhibition,[9],28.8%
same,inhibition,[10],2.7%
same,inhibition,[11],1.73%
same,inhibition,[12],-0.36%
same,inhibition,[13],0.64%
same,inhibition,[14],1.33%
same,inhibition,[15],1.98%
same,inhibition,[16],2.6%
same,inhibition,[17],1.32%
same,inhibition,[18],2.05%
same,inhibition,[19],1.62%
same,inhibition,[20],1.54%
O=S(=O)(CCNCc1ccc(-c2ccc3ncnc(Nc4ccc(OCc5cccc(F)c5)c(Cl)c4)c3c2)o1)c1ccccc1,inhibition,[1],2.35%
same,inhibition,[2],3.72%
same,inhibition,[3],4.42%
same,inhibition,[4],-0.6%
same,inhibition,[5],0.28%
same,inhibition,[6],7.26%
same,inhibition,[7],10.1%
same,inhibition,[8],2.55%
same,inhibition,[9],3.38%
same,inhibition,[10],8.91%
same,inhibition,[11],6.96%
same,inhibition,[12],1.44%
same,inhibition,[13],2.85%
same,inhibition,[14],2.31%
same,inhibition,[15],2.57%
same,inhibition,[16],7.71%
same,inhibition,[17],7.76%
same,inhibition,[18],3.69%
same,inhibition,[19],5.01%
same,inhibition,[20],3.94%
COc1cccc(-c2c[nH]c3c(N/N=C/c4ccncc4)ncnc23)c1,inhibition,[1],6.66%
same,inhibition,[2],3.84%
same,inhibition,[3],15.2%
same,inhibition,[4],1.55%
same,inhibition,[5],4.18%
same,inhibition,[6],7.71%
same,inhibition,[7],11.3%
same,inhibition,[8],5.73%
same,inhibition,[9],6.91%
same,inhibition,[10],9.18%
same,inhibition,[11],11.2%
same,inhibition,[12],1.17%
same,inhibition,[13],8.13%
same,inhibition,[14],2.94%
same,inhibition,[15],3.56%
same,inhibition,[16],9.72%
same,inhibition,[17],11.1%
same,inhibition,[18],2.74%
same,inhibition,[19],8.15%
same,inhibition,[20],6.06%
N#Cc1c(NC(=O)CN2CCOCC2)sc2c1CCCC2,inhibition,[1],4.63%
same,inhibition,[2],3.07%
same,inhibition,[3],5.65%
same,inhibition,[4],-1.76%
same,inhibition,[5],-1.41%
same,inhibition,[6],1.74%
same,inhibition,[7],5.06%
same,inhibition,[8],1.85%
same,inhibition,[9],4.14%
same,inhibition,[10],5.34%
same,inhibition,[11],5.97%
same,inhibition,[12],2.25%
same,inhibition,[13],1.22%
same,inhibition,[14],2.32%
same,inhibition,[15],2%
same,inhibition,[16],3.68%
same,inhibition,[17],5.44%
same,inhibition,[18],4.32%
same,inhibition,[19],6.04%
same,inhibition,[20],4.14%
CC(=O)Nc1cccc(C#Cc2cncnc2Nc2ccc(OCc3cccc(F)c3)c(Cl)c2)c1,inhibition,[1],4.52%
same,inhibition,[2],4.28%
same,inhibition,[3],3.37%
same,inhibition,[4],1.57%
same,inhibition,[5],3.24%
same,inhibition,[6],-1.89%
same,inhibition,[7],-3.6%
same,inhibition,[8],-2.67%
same,inhibition,[9],-1.77%
same,inhibition,[10],-6.34%
same,inhibition,[11],-5.4%
same,inhibition,[12],2.03%
same,inhibition,[13],-0.73%
same,inhibition,[14],-2.08%
same,inhibition,[15],-2.08%
same,inhibition,[16],-4.18%
same,inhibition,[17],-2.89%
same,inhibition,[18],1.42%
same,inhibition,[19],0.83%
same,inhibition,[20],3.81%
CC(=O)NCc1cccc(C#Cc2cncnc2Nc2ccc(OCc3cccc(F)c3)c(Cl)c2)c1,inhibition,[1],-0.5%
same,inhibition,[2],0.37%
same,inhibition,[3],1.1%
same,inhibition,[4],1.04%
same,inhibition,[5],2.01%
same,inhibition,[6],-3.2%
same,inhibition,[7],-4.26%
same,inhibition,[8],-4.58%
same,inhibition,[9],-3.41%
same,inhibition,[10],-6.93%
same,inhibition,[11],-8.59%
same,inhibition,[12],1.43%
same,inhibition,[13],6.49%
same,inhibition,[14],-2.58%
same,inhibition,[15],-3.05%
same,inhibition,[16],-4.92%
same,inhibition,[17],-5.42%
same,inhibition,[18],1.88%
same,inhibition,[19],2.89%
same,inhibition,[20],1.71%
Nc1nc(-c2cccc(Cl)c2)c(-c2ccc3ncccc3n2)s1,inhibition,[1],2.48%
same,inhibition,[2],2.83%
same,inhibition,[3],3.46%
same,inhibition,[4],-2.8%
same,inhibition,[5],-4.36%
same,inhibition,[6],9.85%
same,inhibition,[7],12.6%
same,inhibition,[8],10.1%
same,inhibition,[9],12.7%
same,inhibition,[10],12%
same,inhibition,[11],15.4%
same,inhibition,[12],1.69%
same,inhibition,[13],1.16%
same,inhibition,[14],4.89%
same,inhibition,[15],6.05%
same,inhibition,[16],13.6%
same,inhibition,[17],23.9%
same,inhibition,[18],5.51%
same,inhibition,[19],4.17%
same,inhibition,[20],2.28%
NS(=O)(=O)c1ccc(Nc2ncc(-c3ccccc3)o2)cc1,inhibition,[1],4.77%
same,inhibition,[2],2.92%
same,inhibition,[3],7.79%
same,inhibition,[4],-0.86%
same,inhibition,[5],-0.71%
same,inhibition,[6],0.75%
same,inhibition,[7],7.56%
same,inhibition,[8],1.94%
same,inhibition,[9],3.97%
same,inhibition,[10],3.79%
same,inhibition,[11],4.56%
same,inhibition,[12],1.31%
same,inhibition,[13],1.65%
same,inhibition,[14],1.62%
same,inhibition,[15],1.99%
same,inhibition,[16],2.89%
same,inhibition,[17],2.39%
same,inhibition,[18],3.62%
same,inhibition,[19],12.9%
same,inhibition,[20],4.38%
Fc1cccc(COc2ccc(Nc3ncnc4sc(-c5ccco5)cc34)cc2Cl)c1,inhibition,[1],-2.48%
same,inhibition,[2],3.02%
same,inhibition,[3],1.67%
same,inhibition,[4],-1.87%
same,inhibition,[5],-2.46%
same,inhibition,[6],10.1%
same,inhibition,[7],12.5%
same,inhibition,[8],7.63%
same,inhibition,[9],8.84%
same,inhibition,[10],13.2%
same,inhibition,[11],11.1%
same,inhibition,[12],-1.11%
same,inhibition,[13],4.98%
same,inhibition,[14],5.73%
same,inhibition,[15],4.4%
same,inhibition,[16],9.64%
same,inhibition,[17],11%
same,inhibition,[18],2.72%
same,inhibition,[19],5.69%
same,inhibition,[20],3.1%
